A selection: hits, their analogues and other compounds. The true share with any hit is near 6.9%.
VDR inh: blocks the human vitamin D receptor. 400,000 compounds, 0.93% hits. P11473. VDR-SRC2-3 peptide fluorescence polarization, 2 h. Potency, µM, for the others: max response, negative = inhibition, most hits filed as inhibitors; further: on the % scale 0 is the no-effect control and ±100 the full control effect
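Measured by FP: displacement of SRC2-3 coactivator peptide from VDR by library compounds, following a two-hour ambient incubation.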
L3MBTL1 block: blocks human L3MBTL1 | AlphaScreen L3MBTL1–H3K9me1 peptide binding | 230,000 compounds, 0.66% hits | Potency, µM (doses to about 57.1 µM), for inactives: top-dose activity, negative = inhibition, usual class: inhibitors | AID 485360 | Q9Y468; further: on the % scale 0 is the no-effect control and ±100 the full control effect; nearly all actives have a fitted effect of over 60% in size
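L3MBTL1 50 nM + b-AHA-H3(1-15)K9me1 75 nM, 30 min RT; compound added, 30 min RT; streptavidin donor/Ni-chelate acceptor beads 10 ug/mL each final, 30 min RT dark; AlphaScreen read.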
JMJD2A Tudor inh: inhibitors of human JMJD2A Tudor domain; O75164; AlphaScreen JMJD2A-Tudor / H3K4me3 peptide binding; Potency, µM (series often up to 114 µM), for the others: at the top dose activity change, negative = inhibition, hits mostly inhibitors; 390,000 compounds, 4.4% hits; AID 504339; further: on the % scale 0 is the no-effect control and ±100 the full control effect; nearly all actives have a fitted effect of over 50% in size
Target sequence (O75164 whole entry, looked up, the tested form may be a part): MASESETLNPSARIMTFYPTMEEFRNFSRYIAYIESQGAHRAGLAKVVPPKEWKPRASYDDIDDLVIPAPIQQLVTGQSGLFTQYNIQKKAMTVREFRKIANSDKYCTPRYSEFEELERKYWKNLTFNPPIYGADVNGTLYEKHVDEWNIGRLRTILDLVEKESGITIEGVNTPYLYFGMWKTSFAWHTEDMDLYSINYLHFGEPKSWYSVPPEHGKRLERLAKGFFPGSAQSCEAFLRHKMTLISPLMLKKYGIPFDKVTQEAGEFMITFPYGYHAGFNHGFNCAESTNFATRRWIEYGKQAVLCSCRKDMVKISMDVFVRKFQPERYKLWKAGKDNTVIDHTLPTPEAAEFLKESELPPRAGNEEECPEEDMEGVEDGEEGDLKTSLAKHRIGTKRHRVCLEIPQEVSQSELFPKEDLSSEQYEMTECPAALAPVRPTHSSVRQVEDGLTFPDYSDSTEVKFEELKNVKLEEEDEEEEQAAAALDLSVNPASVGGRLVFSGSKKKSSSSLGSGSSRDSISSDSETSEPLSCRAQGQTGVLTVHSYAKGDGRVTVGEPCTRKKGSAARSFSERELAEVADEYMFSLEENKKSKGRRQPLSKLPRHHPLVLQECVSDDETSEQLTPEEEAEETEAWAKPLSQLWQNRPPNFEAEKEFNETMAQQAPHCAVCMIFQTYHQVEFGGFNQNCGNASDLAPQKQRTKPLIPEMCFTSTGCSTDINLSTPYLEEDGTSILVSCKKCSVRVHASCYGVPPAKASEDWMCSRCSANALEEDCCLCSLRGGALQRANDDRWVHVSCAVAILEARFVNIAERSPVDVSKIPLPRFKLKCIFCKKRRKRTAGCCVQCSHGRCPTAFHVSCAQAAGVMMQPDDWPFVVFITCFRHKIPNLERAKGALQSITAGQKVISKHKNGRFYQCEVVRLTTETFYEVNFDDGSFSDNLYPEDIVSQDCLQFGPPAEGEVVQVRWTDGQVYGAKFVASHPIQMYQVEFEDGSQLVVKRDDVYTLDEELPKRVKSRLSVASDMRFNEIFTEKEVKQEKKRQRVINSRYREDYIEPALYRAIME
PLK1 PBD inh: PLK1 (human) polo-box domain binding inhibition | P53350 | Plk1 PBD binding of FITC phosphopeptide, fluorescence polarization | Potency, µM, for inactives: max response, negative = inhibition, most hits filed as inhibitors | 360,000 compounds, 2.8% hits | AID 720504; further: series mostly up to about 57 µM; on the % scale 0 is the no-effect control and ±100 the full control effect; nearly all actives have a fitted effect of over 65% in size
HP1b binding inh: blocks HP1-beta chromodomain binding to methylated histone tails; P83916; AlphaScreen HP1-beta / biotin-H3K9me3 peptide binding; Potency, µM (top dose mostly 114 µM), inactives show at the highest dose activity change, negative = inhibition, actives largely listed as inhibitors; 390,000 compounds, 0.56% hits; further: nearly all actives have a fitted effect of over 70% in size
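Compound inhibition of the preformed complex between 50 nM HP1-beta and 50 nM biotinylated H3K9me3 peptide was read by AlphaScreen. Buffer was PBS pH 7.4 with 0.01% Tween-20. Incubations ran 30 min at room temperature, with 10 ug/mL donor/acceptor beads.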
BAZ2B block: BAZ2B (human) inhibition; Potency, µM (highest dose often 114 µM), for inactives: top-dose activity change, negative = inhibition, most hits filed as inhibitors; 360,000 compounds, 4.4% hits; AlphaScreen BAZ2B-H3K14Ac peptide displacement; Q9UIF8; further: on the % scale 0 is the no-effect control and ±100 the full control effect; nearly all actives have a fitted effect of over 60% in size
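AlphaScreen displacement of biotin-H3(5-23)K14Ac peptide (50 nM final) from BAZ2B (50 nM final) in PBS pH 7.4, 0.01% Tween-20; complex preformed 30 min RT, then compounds (top 110 uM) 30 min RT, beads 20 min dark.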
An asterisk follows results filed as active; ? = inconclusive; . = not tested or not shown; [ ] = another dose, or the depositor's remark. The call rests on the fitted dose curve; in most records, active means well fitted curve in the direction sought with a large enough effect; inconclusive means small, poorly fitted or top-dose-only effect, or another doubt; inactive means no such curve, though single readings can be large; an effect the other way counts as inactive or inconclusive. Potency means the concentration at half of the fitted maximal effect.

SMILES	VDR inh	L3MBTL1 block	JMJD2A Tudor inh	PLK1 PBD inh	HP1b binding inh	BAZ2B block
COc1cc(N2CCOCC2)ccc1C=C1C(=O)NC(=O)NC1=O	-13.3%	25.5%	-10.1%	-9.1%	-12.0%	-0.3%
Nc1nc(O)c(-c2ccccc2)o1	4.4%	.	.	.	.	.
CCN(CC)C(=O)c1ccc(NC(=O)c2cccc(C(F)(F)F)c2)cc1	14.8%	-3.3%	-2.1%	-19.0%	39.7%	-1.6%
CC(C)C(O)(C(=O)OC[C@@H]1CC[N+]2([O-])CCCC12)C(C)O (some centres not stated)	-3.7%	.	.	.	.	.
C#CCNc1ccncc1S(=O)(=O)NC(=O)NC(C)C	9.7%	2.7%	50.1µM*	-5.5%	24.3%	-9.0%
C=C(C)[C@H]1O[C@H]2CC[C@@]3(C)[C@@](O)(CC[C@H]4[C@@H]5OC(C)(C)[C@H]6C[C@@H]7C(=C)Cc8c(Cl)cc9[nH]c(c5c9c8[C@@]76O)[C@@]43C)[C@]23O[C@@H]3[C@H]1O	-0.6%	.	.	.	.	.
CCOC(=O)c1ccc(N=Cc2c(O)n(-c3ccccc3F)c(=S)[nH]c2=O)cc1	?	3.1%	-1.4%	-0.6%	35.5%	2.1%
CCOP(=O)(/C=C(\Cl)c1ccccc1)C(O)c1ccc(F)cc1 (configuration not stated)	?	.	?	21.2µM*	24.5%	-0.9%
CC(=O)c1ccc2c(c1)C1C(Cl)C(Sc3ccccc3[N+](=O)[O-])CC1C(c1ccccc1)N2 (configuration not stated)	?	-12.7%	44.7µM*	15µM*	-23.4%	44.7µM*
C=C1C(=O)OC2CC(C)C3C=CC(=O)C3(C)C(O)C12 (configuration not stated)	?	.	-9.0%	-13.4%	35.3%	.
COC(=O)OCC12CCC(O1)C1(C)C(=O)OCC21 (configuration not stated)	?	5.0%	?	23.8µM*	?	-15.2%
C=C(C)c1cc2cc(C(C)=O)c(O)cc2o1	-2.6%	.	.	.	.	.
NC1=N[C@H](O)[C@H]2C3O[C@]4(O)O[C@H](C(O)[C@@]2(N1)[C@@H]4O)C3(O)CO (some centres not stated)	-5.5%	.	.	.	.	.
COc1cccc(CNCCc2cccc(F)c2)c1OC	4.1%	0.1%[2.29 µM]	28.2µM*	0.7%	?	79.4µM*
O=C(N/N=C/c1c(O)n(Cc2ccc(F)cc2)c(=O)[nH]c1=O)c1ccccc1	-10.1%	-28.8%	?	5.1%	40.8%	79.4µM*
O=C1NC(=O)N(c2cccc(F)c2)C(=O)/C1=C/c1ccc(N2CCOCC2)cc1	-26.6%	3.2%	-8.6%	11.9µM*	46.8%	-6.5%
CC(C)CCNC(=O)c1c(N)n(Cc2ccc3c(c2)OCO3)c2nc3ccccc3nc12	89.1µM*	.	30.3%	0.7%	50.5%	40.8%
Oc1cc(Cl)cc(Cl)c1Cl	-10.0%	2.2%	-16.6%	-5.6%	28.5%	-0.8%
CN(CCc1ccccn1)Cc1ccc(Cl)cc1	-9.4%	.	6.31µM*	-4.0%	?	44.7µM*
CC(C)NC(=O)N1CCC2(CC1)CCN(C(=O)Oc1ccccc1)CC2	-6.3%	.	.	.	.	.
COc1ccc2c(c[n+](C)c3c4cc5c(cc4ccc23)OCO5)c1OC	28.2µM*	.	.	.	.	.
Cc1cccc(-n2c(O)c(/C=N/NC(=O)c3ccncc3)c(=O)[nH]c2=O)c1	-3.9%	-12.4%	79.4µM*	-9.8%	35.2%	?
CC1=C2CCC3C4CCC(=O)[C@@]4(C)CCC3[C@]2(C)CCC1=O (some centres not stated)	10.4%	.	.	.	.	.
CC(C)(C)NC(=O)N1c2ccccc2Sc2ccccc21	-1.2%	.	-3.7%	3.1%	52.9%	3.5%
CC/C=C\C/C=C\C/C=C\C/C=C\C/C=C\CCCC(=O)NCCCC(=O)O	-9.8%	.	.	.	.	.
SMILES	VDR inh	L3MBTL1 block	JMJD2A Tudor inh	PLK1 PBD inh	HP1b binding inh	BAZ2B block
Cc1cccc(C)c1NC(=O)CN1CCCC1	-2.3%	.	-13.6%	-10.9%	-19.3%	.
Brc1cccc(CNCCc2ccc3c(c2)OCO3)c1	0.6%	-1.2%	22.4µM*	3.4%	-34.3%	56.2µM*
CCOP(=O)(OCC)/C(C#N)=C/c1cc(OC)ccc1OC	-25.4%	9.8%	-7.7%	-15.2%	40.9%	-6.1%
CC(=O)C(O)C(c1ccccc1)c1c(O)c2ccccc2oc1=O (configuration not stated)	4.5%	.	.	.	.	.
Cc1oc(-c2ccccc2Cl)nc1CN1C(=O)CN=C(c2ccccc2)c2cc(Cl)ccc21	11.8%	.	-9.6%	.	34.1%	-5.2%
Cc1oc(-c2cccc(Cl)c2)nc1CN1CCC(C(=O)NCCCN2CCN(c3cccc(Cl)c3)CC2)CC1	-2.9%	.	31.6µM*	.	-7.7%	28.2µM*
COc1ccccc1CNC(=O)C(NS(=O)(=O)c1ccc2c(c1)oc(=O)n2C)C(C)C (configuration not stated)	-15.7%	.	-6.2%	-10.7%	45.9%	-1.9%
Cc1ccc(-n2c(O)c(/C=N/Nc3ccccc3)c(=O)[nH]c2=O)cc1C	3.1%	-16.0%	-23.8%	-21.7%	25.3%	-23.7%
Cc1ccc(-n2c(O)c(/C=N/NC(=O)c3ccncc3)c(=O)[nH]c2=O)cc1	-12.8%	-5.5%	?	1.9%	37.3%	50.1µM*
c1cnc(N2CC3(CCNCC3)C2)nc1	-14.0%	.	.	.	.	.
Cc1ccc(OCCOc2cccc(C=C3C(=O)NC(=O)NC3=O)c2)c(C)c1	?	26.3%	35.5µM*	5.32µM*	67.8%	?
Cc1ccccc1-n1c(O)c(/C=N/Nc2nc3c(c(=O)n(C)c(=O)n3C)n2C)c(=O)[nH]c1=S	-2.4%	-11.4%	?	-9.0%	2.6%	?
CCCCN1C(=O)NC(=O)/C(=C/c2cnc(SC)nc2)C1=O	25.1µM*	-1.4%	?	8.44µM*	-21.8%	-34.2%

Compound activity as filed in PubChem.
